SMILES strings stand for the structures. Among all 150,000 compounds or so, about 540 (0.36%) showed an effect of 50% or more. Many of the other results were omitted from the sample, so strong results are more common in it than they were.

Usually % Inhibition stands for the drop in the measured response relative to a control, in per cent.

The test system of this experiment is Plasmodium falciparum. Nature of the experiment: Primary screen in NF54 nanoGlo assay, in single point, at 2uM, 72h; a lower Z score goes with more inhibition. The format is functional, Erythrocyte. To be noted: timepoint 72 hour.
With `CCC(=O)N(Cc1ccc(-c2ccc(Cl)cc2)o1)[C@H]1CCS(=O)(=O)C1`, the “% Inhibition” value is 63% and the Z score is -8.22.

As to `O=S(=O)(c1ccccc1)N1CCC(OCCOc2cccnc2)CC1`, the “% Inhibition” value is -7% and the Z score is on record as 1.14.

With `Cc1nn(C(C)(C)C)c2nc(C3CC3)cc(C(=O)N(C)c3ccccc3)c12`, the “% Inhibition” value is reported as 55% and the Z score was -8.04.

In the case of `O=C1N[C@H]2C[C@@H](C(=O)NC[C@H]3O[C@H](CCOc4cc(-c5ccccc5)ccc41)CC[C@@H]3O)N(Cc1ccc3c(c1)OCO3)C2`, the “% Inhibition” value came to 51% and the Z score is -1.36.

For the compound `Cc1nc(N(C)C)cc(N2CCN(C(=O)C3CCCC3)CC2)n1`, the “% Inhibition” value is recorded as -17% and the Z score is given as 1.88.

With `O=C(Cn1ncn2nc(-c3ccccc3)cc2c1=O)N1CCCCC1`, the “% Inhibition” value is -20% and the Z score is 1.75.

With `CC1=C(c2ccc(Cl)cc2)S(=O)(=O)N=C1N1CCC(C(=O)NCCN(C)C)CC1`, the “% Inhibition” value is recorded as -18% and the Z score amounted to 1.96.

Turning to `CC(C)(C)OC(=O)C1C[C@@H](N)[C@@H](n2cc(C(C)(C)C)nn2)C1` (stereo partly drawn), the “% Inhibition” value was -7% and the Z score is 1.24.

`Cc1nn(-c2nc3ccccc3[nH]2)c(O)c1Cc1ccccc1`: the “% Inhibition” value is 63% and the Z score is given as -1.65.

For `CN(C)c1noc(CN2CCc3c(F)cc(F)cc3C2)n1`, the “% Inhibition” value is on record as 10% and the Z score came out at -0.88.

In the case of `O=C(Cn1cnnn1)NCc1ccc2c(c1)CCC2`, the “% Inhibition” value was -44% and the Z score is reported as 5.16.

With `COc1cc(C(=O)Nc2cccc(-c3nc(C)cc(=O)[nH]3)c2)ccc1OCc1cscn1`, the “% Inhibition” value was -2% and the Z score was 0.29.

Consider `CC(=O)c1ccc(CNc2ncc(Cl)cn2)nc1C`, for which the “% Inhibition” value is recorded as -16% and the Z score was found to be 1.6.

As to `CO[C@@]12CC[C@@H](OCC3CC3)C[C@@H]1N(C(=O)c1csc(C(C)C)n1)CC2`, the “% Inhibition” value is -2% and the Z score is reported as 0.34.

On to `COC(=O)Nc1nc(-c2ccccc2)c(-c2nccc(OCC(F)(F)F)c2C)s1`, for which the “% Inhibition” value is on record as 30% and the Z score was determined as -3.82.

For `CC(C)C(=O)NCCN(C)Cc1ccc(C#N)cc1Br`, the “% Inhibition” value is recorded as -19% and the Z score was determined as 2.19.

For the compound `Cc1cccc(Cl)c1C(=O)NC(C1CCNCC1)[C@H]1C[C@H](O)C1` (stereo partly drawn), the “% Inhibition” value came to -9% and the Z score is 1.88.

Take `O=C(CN1C(=O)c2ccccc2C1=O)NC1CCN(Cc2ccccc2)CC1`: the “% Inhibition” value is recorded as 4% and the Z score is -0.5.

Regarding `Cc1nc(-c2ccccc2)cc(N2CCN(CCc3ccccc3)CC2)n1`, the “% Inhibition” value is listed as 0% and the Z score is 0.

Regarding `CCC(CC)C(=O)Nc1cc(C2CC2)nn1-c1nc(-c2ccccc2)cc(=O)[nH]1`, the “% Inhibition” value is on record as 69% and the Z score is given as -9.47.

Take `COc1cc(CN2C(=O)C(C)C(C)C2=O)ccn1` (stereo not drawn): the “% Inhibition” value came out at -12% and the Z score was 1.96.

Consider `Cc1noc(C)c1CN1C(=O)NC2(CCCCC2)C1=O`, for which the “% Inhibition” value is recorded as -2% and the Z score is reported as 0.32.

As to `Cc1ccc(NC(=O)N2CC[C@H](N3CCN(C)CC3)[C@H](CCC(=O)O)C2)c(C)c1`, the “% Inhibition” value is reported as 16% and the Z score is -2.12.

Turning to `CC1(C)C2CCC1(C)C(OC(=O)CN1CCCCCC1)C2` (stereo not drawn), the “% Inhibition” value is on record as 0% and the Z score is given as -0.02.

Values taken from ChEMBL document CHEMBL4888484, “Replenishing the malaria drug discovery pipeline: Screening and hit evaluation of the MMV Hit Generation Library 1 (HGL1) against asexual blood stage Plasmodium falciparum ,using a nano luciferase reporter read-out” (2022).
